The record followed here is PubChem BioAssay (NCI).

Test systems include NCI-H23 lung; NCI-H226 lung; NCI-H322M lung; HOP-62 NSCLC; NCI-H460 lung; HOP-92 NSCLC; NCI-H522 lung; A549/ATCC NSCLC; 786-0 renal; COLO 205 colon.
Assay in all cases: NCI-60 one-dose screen, 48 h (100 = growth as untreated, 0 = no growth, -100 = all killed)
Common to all, as to details: 10 µM unless noted

Structures are written as SMILES. The panel holds about 83,000 compounds, 20% with a hit somewhere; the sample as a whole holds those more often.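 Interpretation: 100, growth as untreated; towards 0, rising growth inhibition; 0, no net growth; 0 to -100, cell death. Compounds scoring below 10 were considered active.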 A number with no mark means an inactive call. Calls of active or inactive are those of the source.

`CCc1cnn2c(NCc3ccc[n+]([O-])c3)cc(N3CCCC[C@H]3CCO)nc12`: the growth is -23.3% (active) in the experiment on NCI-H23 lung; -6.42% (active) in the experiment with NCI-H226 lung; -0.876% (active) in the experiment on NCI-H322M lung; -33.2% (active) in the experiment with HOP-62 NSCLC; 1.82% (active) in the experiment on NCI-H460 lung; -20.2% (active) with HOP-92 NSCLC. For the same molecule, the growth in the experiment on NCI-H522 lung was -42.2% (active); with A549/ATCC NSCLC, -13.4% (active); in the experiment on 786-0 renal it was 7.96% (active); in the experiment with COLO 205 colon it was -62.5% (active).

As for `C[C@H](NC(=O)c1c(N)nn2cccnc12)c1cc2cccc(C#Cc3cnn(C)c3)c2c(=O)n1-c1ccccc1`, the growth with NCI-H23 lung was 40.9%; in the experiment with NCI-H226 lung, 70.3%; in the experiment on NCI-H322M lung, 53.6%; in the experiment on HOP-62 NSCLC it was 11.8%; in the experiment with NCI-H460 lung, 30.4%; with HOP-92 NSCLC, 9.5% (active). Moreover, the growth is 14.1% with NCI-H522 lung, 20.3% with A549/ATCC NSCLC, 19.1% with 786-0 renal and -11.7% (active) in the experiment with COLO 205 colon.

Take `O=C(Nc1ccc(C(=O)Nc2ccc(C3=NCCCN3)cc2)cc1)Nc1ccc(C2=NCCCN2)cc1`: the growth was 63% with NCI-H23 lung; 67.9% with NCI-H226 lung; 84.8% in the experiment with NCI-H322M lung; 87.1% in the experiment on HOP-62 NSCLC; 75% in the experiment on NCI-H460 lung; 80.5% in the experiment on HOP-92 NSCLC. Also, the growth is 71.6% with NCI-H522 lung, 75.9% with A549/ATCC NSCLC, 96.7% with 786-0 renal and 105% in the experiment on COLO 205 colon.

With `C=C1CC[C@@H]2[C@](C)(COC(C)=O)[C@H](OC(C)=O)CC[C@@]2(C)[C@@H]1C/C=C1/C(=O)OC[C@H]1OC(C)=O`, the growth with NCI-H23 lung was 80.9%; with NCI-H226 lung, 23.6%; in the experiment on NCI-H322M lung it was 101%; in the experiment on HOP-62 NSCLC, 75.7%; in the experiment on NCI-H460 lung, 98%; in the experiment on HOP-92 NSCLC, 71.9%. Further, the growth in the experiment with NCI-H522 lung was -41.6% (active); in the experiment on A549/ATCC NSCLC, 85.8%; with 786-0 renal, -10.9% (active); in the experiment with COLO 205 colon, 22%.

As for `CC(=O)Nc1cccc(-n2c(=O)n(C3CC3)c(=O)c3c(Nc4ccc(I)cc4F)n(C)c(=O)c(C)c32)c1`, the growth in the experiment on NCI-H23 lung was 17.1%; in the experiment with NCI-H226 lung, 49.5%; with NCI-H322M lung, 10.9%; in the experiment on HOP-62 NSCLC it was 19.5%; with NCI-H460 lung, 56.1%; with HOP-92 NSCLC, -27% (active). For the same molecule, the growth with NCI-H522 lung was 34.6%; in the experiment with A549/ATCC NSCLC, 28.4%; in the experiment on 786-0 renal, 56.2%; in the experiment on COLO 205 colon, -12.9% (active).

With `C=CC(=O)N(C)[C@H]1C[C@H]2OC(C)(C1OC)n1c3ccccc3c3c4c(c5c6ccccc6n2c5c31)C(=O)NC4` (stereo not given in full), the growth was 4.64% (active) with NCI-H23 lung; -60.7% (active) with NCI-H226 lung; 6.29% (active) in the experiment on NCI-H322M lung; -15.4% (active) in the experiment with HOP-62 NSCLC; 1.35% (active) in the experiment on NCI-H460 lung; -21.8% (active) in the experiment with HOP-92 NSCLC. Also, the growth in the experiment on NCI-H522 lung is -54.5% (active); in the experiment with A549/ATCC NSCLC it was 9.49% (active); with 786-0 renal it was -74.2% (active); in the experiment on COLO 205 colon, -75.3% (active).

Take `CNC(=O)c1cc(Oc2ccc3nc(NC(=O)Nc4ccc(Cl)c(C(F)(F)F)c4)sc3c2)ccn1`: the growth was 16.5% in the experiment on NCI-H23 lung; 20.6% with NCI-H226 lung; 23.7% with NCI-H322M lung; -31.3% (active) with HOP-62 NSCLC; 3.45% (active) with NCI-H460 lung; -27.6% (active) with HOP-92 NSCLC. The growth is 17.1% in the experiment with NCI-H522 lung, -25.1% (active) in the experiment with A549/ATCC NSCLC, -64.4% (active) in the experiment with 786-0 renal and 23.8% in the experiment with COLO 205 colon.

`C=C1C(=O)O[C@H]2[C@H]1CC/C(Cn1cc(-c3cc(C)c(C)cc3C)nn1)=C\CC[C@@]1(C)O[C@@H]21`: the growth with NCI-H23 lung is -61.3% (active); with NCI-H226 lung it was -65.2% (active); with NCI-H322M lung, 68.3%; in the experiment with HOP-62 NSCLC, 55.7%; in the experiment on NCI-H460 lung, 36.5%; in the experiment on HOP-92 NSCLC it was -79% (active). Besides, the growth in the experiment on NCI-H522 lung is -64.2% (active); in the experiment with A549/ATCC NSCLC, 26%; in the experiment on 786-0 renal, -77.5% (active); in the experiment with COLO 205 colon it was -70.5% (active).

`CC1(COc2ccc3c(c2)ncn3-c2ccc3cccc(N4CCC(N)CC4)c3n2)COC1`: the growth was 20.6% in the experiment on NCI-H23 lung; 19.9% in the experiment on NCI-H226 lung; 41.1% in the experiment with NCI-H322M lung; 2.15% (active) in the experiment with HOP-62 NSCLC; -33% (active) in the experiment with NCI-H460 lung; 63.3% in the experiment on HOP-92 NSCLC. In addition, the growth was -36.9% (active) with NCI-H522 lung, -35.2% (active) in the experiment with A549/ATCC NSCLC, -33.2% (active) with 786-0 renal and -66.5% (active) with COLO 205 colon.

With `COc1cc2c(Oc3ccc(NC(=O)C4(C(=O)Nc5ccc(F)cc5)CC4)cc3F)ccnc2cc1OCCCN1CCOCC1`, the growth in the experiment on NCI-H23 lung is 10.1%; in the experiment with NCI-H226 lung, 12.3%; with NCI-H322M lung, -1.77% (active); in the experiment on HOP-62 NSCLC, -13.5% (active); in the experiment with NCI-H460 lung, -40.8% (active); with HOP-92 NSCLC, -58.2% (active). For the same molecule, the growth in the experiment with NCI-H522 lung is -57% (active); in the experiment on A549/ATCC NSCLC, -77.1% (active); in the experiment on 786-0 renal, -75.7% (active); with COLO 205 colon, -71.3% (active).
